Experimental findings from PubChem BioAssay (EPA / NIEHS) are described below.

In general, AC50 refers to the concentration at which the activity in the assay is half-maximal.

Molecules are shown by their SMILES. Inconclusive results are not listed. Activity calls are given as the source filed them. The calls were made as follows, unless noted: active = hit-call score of the fitted dose curve at least 0.9, where 1 is the maximum; inconclusive = response in the unintended direction; inactive = score below 0.9.

Experiment [1] concerns the target Bile acid receptor (Homo sapiens) (UniProt Q96RI1). Put plainly: ATG_IR1_CIS: Attagene CIS-FACTORIAL HepG2 Assay for human Nuclear Receptor Subfamily 1 Group H Member 4 (NR1H4), IR1 submotif (AID 2282946; active = hit-call score of the fitted dose curve at least 0.9, where 1 is the maximum; inactive = score below 0.9). The conditions noted are these: IR1 reporter transcription, actives raise or lower the signal. The procedure, abridged:
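Cells (human HepG2) carry transiently transfected cis-promoter reporter transcription units. Compounds are incubated 24 h, total RNA is reverse-transcribed and amplified, and labelled fragments are resolved by capillary electrophoresis. Curves use DMSO as baseline.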

A short description of experiment [2]: ATG_PBREM_CIS: Attagene CIS-FACTORIAL HepG2 Assay for human Phenobarbital-responsive Enhancer Module (PBREM) (AID 2282955; active = hit-call score of the fitted dose curve at least 0.9, where 1 is the maximum; inactive = score below 0.9). The conditions noted are these: HepG2 PBREM cis-reporter, Attagene multiplexed transcription; actives raise or lower the signal. The procedure, abridged:
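Fluorescence of labelled reporter cDNA fragments, resolved by capillary electrophoresis, gives mRNA induction in transfected HepG2 cells treated for 24 h; DMSO serves as negative control and baseline.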

For experiment [3], the target named is Nuclear receptor subfamily 1 group I member 3 (Homo sapiens) (UniProt Q14994). Put plainly: ATG_CAR_TRANS: Attagene TRANS-FACTORIAL HepG2 Assay for human Constitutive Androstane Receptor (CAR) (AID 2282969).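 Also: activators raise reporter mRNA above DMSO so AC50 marks induction.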 The conditions noted are these: HepG2 Attagene TRANS-FACTORIAL CAR reporter. The gist of the method:
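Readout is reporter mRNA induction, quantified by fluorescent primer extension and capillary electrophoresis after RT-PCR. Cells were HepG2 transiently carrying chimeric NR-Gal4 constructs with GAL4-UAS reporters, treated for 24 h; activity scored upward from DMSO.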

For experiment [4], the target named is Oxysterols receptor LXR-beta (Homo sapiens) (UniProt P55055). In words: ATG_LXRb_TRANS: Attagene TRANS-FACTORIAL HepG2 Assay for human Liver X Receptor beta (LXRb) (AID 2282981). The conditions noted are these: HepG2 Attagene TRANS GAL4-LXRb reporter, mRNA. The procedure, abridged: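 Transient transfection HepG2 (multiplexed RTUs, GAL4-UAS); NR-Gal4 chimera; 24 h exposure; RNA → RT-PCR → 6-FAM primer extension → HpaI → CE; increase vs DMSO.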
Chain of Oxysterols receptor LXR-beta (Homo sapiens) (P55055 whole entry, looked up, the tested form may be a part): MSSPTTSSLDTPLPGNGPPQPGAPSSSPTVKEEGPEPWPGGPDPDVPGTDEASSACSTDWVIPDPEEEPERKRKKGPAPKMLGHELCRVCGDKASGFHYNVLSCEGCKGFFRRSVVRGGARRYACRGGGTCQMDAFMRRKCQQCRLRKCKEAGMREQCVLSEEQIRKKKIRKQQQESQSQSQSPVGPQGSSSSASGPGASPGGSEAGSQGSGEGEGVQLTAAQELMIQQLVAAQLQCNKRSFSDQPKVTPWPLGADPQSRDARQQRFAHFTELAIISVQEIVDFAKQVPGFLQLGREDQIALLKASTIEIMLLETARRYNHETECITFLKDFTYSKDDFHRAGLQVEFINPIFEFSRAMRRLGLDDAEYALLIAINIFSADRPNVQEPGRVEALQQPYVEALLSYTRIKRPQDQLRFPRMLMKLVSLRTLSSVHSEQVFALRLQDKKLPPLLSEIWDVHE

The nature of experiment [5]: ATG_M_32_TRANS: Attagene TRANS-FACTORIAL HepG2 Assay for M32 Transcription Factor (Internal Marker) (AID 2282984). The conditions noted are these: HepG2 Attagene TRANS M32 internal marker reporter. The procedure, abridged:
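Measures reporter mRNA induction in human HepG2 liver cells after 24 h chemical treatment. Transcripts from transiently transfected GAL4-UAS reporter units are amplified, fluorescently labelled and sized by capillary electrophoresis; gain of signal relative to DMSO.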

The target in experiment [6] is human Peroxisome Proliferator-activated Receptor alpha (PPARa), PPARA (gene 5465) (UniProt Q07869). Put plainly: ATG_PPARa_TRANS: Attagene TRANS-FACTORIAL HepG2 Assay for human Peroxisome Proliferator-activated Receptor alpha (PPARa) (AID 2283001).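 As to AC50: potency for gain of reporter signal over DMSO so agonist or activator.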 The gist of the method: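 Read-out is fluorescence of reporter cDNA fragments resolved by capillary electrophoresis after RT-PCR. Human HepG2 liver cells carried transfected PPARa-Gal4 chimera and GAL4-UAS reporter units, treated 24 h; activity scored as increase over DMSO.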
Chain of human Peroxisome Proliferator-activated Receptor alpha (PPARa), PPARA (gene 5465) (Q07869 whole entry, looked up, the tested form may be a part): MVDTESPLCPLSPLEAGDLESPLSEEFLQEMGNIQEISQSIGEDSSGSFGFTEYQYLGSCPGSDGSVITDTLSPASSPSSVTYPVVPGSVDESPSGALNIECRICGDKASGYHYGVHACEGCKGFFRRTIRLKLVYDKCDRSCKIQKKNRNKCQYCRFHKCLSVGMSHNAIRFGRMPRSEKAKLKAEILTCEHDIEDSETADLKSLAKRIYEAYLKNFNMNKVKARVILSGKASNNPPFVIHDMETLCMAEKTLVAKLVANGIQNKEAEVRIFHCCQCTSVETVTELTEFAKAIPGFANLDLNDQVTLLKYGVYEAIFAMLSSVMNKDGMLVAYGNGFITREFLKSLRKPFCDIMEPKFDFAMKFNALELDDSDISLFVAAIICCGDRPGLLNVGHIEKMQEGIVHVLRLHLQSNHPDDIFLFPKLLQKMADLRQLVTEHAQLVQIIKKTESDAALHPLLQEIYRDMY

Experiment [7] addresses Peroxisome proliferator-activated receptor gamma (Homo sapiens) (UniProt P37231). Put plainly: ATG_PPARg_TRANS: Attagene TRANS-FACTORIAL HepG2 Assay for human Peroxisome Proliferator-activated Receptor-gamma (PPARg) (AID 2283007). The procedure, abridged:
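A TRANS-format multiplexed reporter assay measures activity of an exogenous chimeric NR-Gal4 protein in HepG2 cells. After 24 h of chemical exposure, reporter transcripts are amplified, fluorescently labelled and sized by capillary electrophoresis, with gain of signal scored against DMSO.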

The target in experiment [8] is human RAR-related Orphan Receptor beta (RORb), RORB (gene 6096) (UniProt Q92753). In words: ATG_RORb_TRANS: Attagene TRANS-FACTORIAL HepG2 Assay for human RAR-related Orphan Receptor beta (RORb) (AID 2283010). The gist of the method: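 HepG2 cells transiently transfected with GAL4-UAS reporter units expressing chimeric NR-Gal4 protein; reporter mRNA measured 24 h after dosing by RT-PCR, 6-FAM labelling and capillary electrophoresis. Gain-of-signal fitted relative to DMSO baseline.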
Chain of human RAR-related Orphan Receptor beta (RORb), RORB (gene 6096) (Q92753 whole entry, looked up, the tested form may be a part): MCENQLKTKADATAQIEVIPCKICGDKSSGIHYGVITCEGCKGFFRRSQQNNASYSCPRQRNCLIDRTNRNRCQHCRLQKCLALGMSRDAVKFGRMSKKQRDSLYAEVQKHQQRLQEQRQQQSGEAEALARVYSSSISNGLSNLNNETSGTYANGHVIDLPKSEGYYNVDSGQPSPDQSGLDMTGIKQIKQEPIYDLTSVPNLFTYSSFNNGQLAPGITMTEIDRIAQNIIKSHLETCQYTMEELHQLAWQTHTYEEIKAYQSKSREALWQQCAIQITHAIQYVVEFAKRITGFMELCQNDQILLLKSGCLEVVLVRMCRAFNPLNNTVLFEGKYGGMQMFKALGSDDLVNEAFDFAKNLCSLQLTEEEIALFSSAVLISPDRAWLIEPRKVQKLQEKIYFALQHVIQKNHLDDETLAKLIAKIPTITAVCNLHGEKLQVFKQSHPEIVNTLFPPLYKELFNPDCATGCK

Experiment [9] deals with human Thyroid Receptor alpha (THRa1), THRA (gene 7067) (UniProt P10827). In words: ATG_THRa1_TRANS: Attagene TRANS-FACTORIAL HepG2 Assay for human Thyroid Receptor alpha (THRa1) (AID 2283014). The procedure, abridged: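 HepG2 cells transiently transfected with chimeric NR-Gal4 and GAL4-UAS reporter units, dosed 24 h. Reporter mRNA quantified by RT-PCR, fluorescent labeling, HpaI digestion and capillary electrophoresis; gain-of-signal fit versus DMSO.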
Chain of human Thyroid Receptor alpha (THRa1), THRA (gene 7067) (P10827 whole entry, looked up, the tested form may be a part): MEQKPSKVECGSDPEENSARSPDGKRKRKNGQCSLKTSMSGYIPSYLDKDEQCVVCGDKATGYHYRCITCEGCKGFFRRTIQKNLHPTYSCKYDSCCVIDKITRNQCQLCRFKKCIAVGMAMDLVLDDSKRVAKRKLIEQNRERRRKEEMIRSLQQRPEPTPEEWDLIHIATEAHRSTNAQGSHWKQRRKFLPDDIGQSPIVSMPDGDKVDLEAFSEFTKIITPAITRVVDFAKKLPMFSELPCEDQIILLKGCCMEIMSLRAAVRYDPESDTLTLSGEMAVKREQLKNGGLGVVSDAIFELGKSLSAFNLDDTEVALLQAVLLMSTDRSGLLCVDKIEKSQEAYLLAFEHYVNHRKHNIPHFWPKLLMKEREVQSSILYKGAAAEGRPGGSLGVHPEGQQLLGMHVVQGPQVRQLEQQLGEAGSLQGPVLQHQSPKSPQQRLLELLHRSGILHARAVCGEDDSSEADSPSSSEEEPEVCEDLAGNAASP

The target in experiment [10] is human Vitamin D Receptor (VDR), VDR (gene 7421) (UniProt P11473). Put plainly: ATG_VDR_TRANS: Attagene TRANS-FACTORIAL HepG2 Assay for human Vitamin D Receptor (VDR) (AID 2283022). The procedure, abridged:
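HepG2 cells were transiently transfected with GAL4-UAS reporter units and a chimeric VDR-Gal4 construct, then dosed for 24 hours. Reporter mRNA was quantified by RT-PCR, fluorescent labeling, HpaI digestion and capillary electrophoresis; gain of signal analysed vs DMSO.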

The nature of experiment [11]: TOX21_p53_BLA_p2_viability: Viability Assessment in the Tox21 HCT-116 p53 Agonism Beta-lactamase Assay, Phase 2 (AID 2283591).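 Also: compound exposure lasted 16 h at 37 °C; actives lower the ATP signal meaning cytotoxicity.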 The procedure, abridged:
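Cytotoxicity readout: CellTiter-Glo ATP luminescence, 30 min at room temperature, after the beta-lactamase read. Cells were HCT116 exposed 16 h at 37C to compounds pin-transferred at 217-fold dilution from DMSO stocks.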

The nature of experiment [12]: TOX21_p53_BLA_p3_viability: Viability Assessment in the Tox21 HCT-116 p53 Agonism Beta-lactamase Assay, Phase 3 (AID 2283593).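 Also: cells exposed to compound for 16 h before reading.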 The gist of the method: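 Cellular ATP was quantified by CellTiter-Glo luminescence, read after 30 min at room temperature. Beforehand, HCT116 cells (4000/well) received compound 5 h post-seeding, 217-fold diluted from DMSO, then incubated 16 h at 37C.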

For experiment [13], the target named is Retinoic acid receptor alpha (Homo sapiens) (UniProt P10276). Put plainly: ATG_DR5_RAR_CIS: Attagene CIS-FACTORIAL HepG2 Assay for human Retinoic Acid Receptor Alpha (RARE), DR5 submotif (AID 2282934; active = hit-call score of the fitted dose curve at least 0.9, where 1 is the maximum; inactive = score below 0.9). The conditions noted are these: HepG2 Attagene cis-factorial RARE DR5 reporter, mRNA; actives raise or lower the signal. The procedure, abridged:
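HepG2, transient cis-reporter transfection, 24 h exposure. mRNA readout: RT-PCR, FAM label, HpaI cut, capillary electrophoresis. DMSO baseline, gain/loss fitting.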

The target of experiment [14] is Glucocorticoid receptor (Homo sapiens) (UniProt P04150). Put plainly: ATG_GR_TRANS: Attagene TRANS-FACTORIAL HepG2 Assay for human Glucocorticoid Receptor (GR) (AID 2282978).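 Also: activators score as hits since higher reporter transcript over DMSO is fitted.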 The conditions noted are these: HepG2 Attagene TRANS GR reporter, mRNA transcription. The gist of the method:
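In this trans-factorial format, exogenous NR-GAL4 chimeric proteins in transfected HepG2 cells regulate GAL4-UAS reporter transcription. After 24 h treatment, reporter mRNA induction relative to DMSO is read by RT-PCR and capillary electrophoresis.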

Experiment [15] addresses Oxysterols receptor LXR-alpha (Homo sapiens) (UniProt Q13133). Put plainly: ATG_LXRa_TRANS: Attagene TRANS-FACTORIAL HepG2 Assay for human Liver X Receptor alpha (LXRa) (AID 2282980). The conditions noted are these: HepG2 Attagene TRANS reporter, LXRa transactivation. The procedure, abridged:
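HepG2 cells transiently transfected with GAL4-UAS reporter units for chimeric NR-Gal4 proteins, exposed to chemicals for 24 h. Reporter mRNA quantified by RT-PCR and capillary electrophoresis; gain of signal fitted relative to DMSO.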

The target in experiment [16] is Nuclear receptor subfamily 4 group A member 2 (Homo sapiens) (UniProt P43354). In words: ATG_NURR1_TRANS: Attagene TRANS-FACTORIAL HepG2 Assay for human Nuclear Receptor Related Protein 1 (NURR1) (AID 2282985). The conditions noted are these: HepG2 Attagene TRANS reporter, mRNA readout. The procedure, abridged: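 Transient transfection of HepG2, human liver cells, with multiple GAL4-UAS reporter transcription units. Cells dosed 24 h, RNA isolated, reverse-transcribed, PCR-amplified, FAM-labelled, HpaI-digested, sized by capillary electrophoresis. DMSO served as negative control.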

A short description of experiment [17]: TOX21_p53_BLA_p4_viability: Viability Assessment in the Tox21 HCT-116 p53 Agonism Beta-lactamase Assay, Phase 4 (AID 2283597).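 Also: hits lower the luminescence signal meaning cytotoxicity.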 The gist of the method:
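HCT-116 p53-bla cells, 4000/well, dosed after 5 h attachment and incubated 16 h at 37 °C, 5% CO2. Viability from CellTiter-Glo ATP luminescence after 30 min at room temperature, taken after the beta-lactamase read; loss of signal indicates cytotoxicity.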

Experiment [18] in a line: ATG_GAL4_TRANS: Attagene TRANS-FACTORIAL HepG2 Assay for GAL4 (Internal Marker) (AID 2282976). The conditions noted are these: HepG2 Attagene TRANS GAL4 internal marker reporter. The gist of the method:
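Background-control readout: GAL4-UAS reporter transcript in transiently transfected HepG2 cells after 24 h compound exposure. Measured by RT-PCR, 6-FAM primer extension, HpaI digest and capillary electrophoresis; gain-of-signal fit versus DMSO.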

The target of experiment [19] is human Peroxisome Proliferator-activated Receptor delta (PPARd), PPARD (gene 5467) (UniProt Q03181). In words: ATG_PPARd_TRANS: Attagene TRANS-FACTORIAL HepG2 Assay for human Peroxisome Proliferator-activated Receptor delta (PPARd) (AID 2283002). The procedure, abridged: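 Cell-based TRANS reporter: HepG2, transient MRTU transfection, 24 h exposure. Readout = reporter mRNA (RT-PCR/CE, 6-FAM). Gain-of-signal fit vs DMSO control.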
Chain of human Peroxisome Proliferator-activated Receptor delta (PPARd), PPARD (gene 5467) (Q03181 whole entry, looked up): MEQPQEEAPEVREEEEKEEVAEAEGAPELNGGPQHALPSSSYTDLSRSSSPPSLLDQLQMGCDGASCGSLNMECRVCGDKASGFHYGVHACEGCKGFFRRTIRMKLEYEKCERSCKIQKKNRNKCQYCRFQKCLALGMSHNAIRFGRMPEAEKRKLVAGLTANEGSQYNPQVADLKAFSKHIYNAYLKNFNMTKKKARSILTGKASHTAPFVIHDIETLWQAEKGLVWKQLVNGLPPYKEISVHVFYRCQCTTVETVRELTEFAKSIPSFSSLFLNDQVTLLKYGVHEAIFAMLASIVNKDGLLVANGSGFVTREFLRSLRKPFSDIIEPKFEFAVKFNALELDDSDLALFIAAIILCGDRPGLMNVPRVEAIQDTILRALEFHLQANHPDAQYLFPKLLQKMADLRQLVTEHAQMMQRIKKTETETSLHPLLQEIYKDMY

Experiment [20] is described as follows: CCTE_Harrill_HTTr_Apoptosis_MCF7: CCTE's 6-hour Apoptosis Assessment for the High-Throughput Transcriptomics (HTTr) Platform, in MCF-7 cells cultured in DMEM + 10% fetal bovine serum, Harrill Lab (AID 2284011; active = hit-call score of the fitted dose curve at least 0.9, where 1 is the maximum; inactive = score below 0.9). The gist of the method: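 MCF-7 cells in DMEM + 10% FBS exposed 6 h to chemicals over an eight-point dilution series. Caspase-3/7 activation imaged by high-content CellEvent Green staining; fitted bidirectionally versus DMSO.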

Chain of Peroxisome proliferator-activated receptor gamma (Homo sapiens) (P37231 whole entry, looked up, the tested form may be a part): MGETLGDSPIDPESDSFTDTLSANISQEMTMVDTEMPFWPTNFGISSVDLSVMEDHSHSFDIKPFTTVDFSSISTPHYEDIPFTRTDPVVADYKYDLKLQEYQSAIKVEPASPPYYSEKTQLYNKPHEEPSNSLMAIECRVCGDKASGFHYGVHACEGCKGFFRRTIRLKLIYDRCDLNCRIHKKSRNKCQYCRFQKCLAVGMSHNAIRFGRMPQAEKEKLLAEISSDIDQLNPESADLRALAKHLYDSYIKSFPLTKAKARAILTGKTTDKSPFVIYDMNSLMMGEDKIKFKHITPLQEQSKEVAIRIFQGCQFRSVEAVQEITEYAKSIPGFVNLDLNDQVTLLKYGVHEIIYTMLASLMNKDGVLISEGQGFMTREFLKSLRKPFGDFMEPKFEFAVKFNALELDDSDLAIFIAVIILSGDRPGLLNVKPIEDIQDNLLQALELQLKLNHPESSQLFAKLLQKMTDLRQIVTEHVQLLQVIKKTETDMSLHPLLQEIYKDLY
Chain of Retinoic acid receptor alpha (Homo sapiens) (P10276 whole entry, looked up): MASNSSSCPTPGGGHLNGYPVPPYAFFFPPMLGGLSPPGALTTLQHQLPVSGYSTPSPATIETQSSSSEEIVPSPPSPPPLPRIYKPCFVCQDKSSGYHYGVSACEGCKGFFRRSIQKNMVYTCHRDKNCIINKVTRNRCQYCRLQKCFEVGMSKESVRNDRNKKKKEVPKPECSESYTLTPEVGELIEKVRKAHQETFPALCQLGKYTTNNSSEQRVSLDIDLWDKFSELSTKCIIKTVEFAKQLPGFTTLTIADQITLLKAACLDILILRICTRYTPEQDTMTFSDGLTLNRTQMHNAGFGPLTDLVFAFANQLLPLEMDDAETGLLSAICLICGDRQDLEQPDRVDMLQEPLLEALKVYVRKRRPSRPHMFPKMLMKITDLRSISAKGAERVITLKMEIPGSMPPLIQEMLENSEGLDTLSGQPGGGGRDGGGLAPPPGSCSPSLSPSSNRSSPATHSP
Chain of Nuclear receptor subfamily 1 group I member 3 (Homo sapiens) (Q14994 whole entry, looked up, the tested form may be a part): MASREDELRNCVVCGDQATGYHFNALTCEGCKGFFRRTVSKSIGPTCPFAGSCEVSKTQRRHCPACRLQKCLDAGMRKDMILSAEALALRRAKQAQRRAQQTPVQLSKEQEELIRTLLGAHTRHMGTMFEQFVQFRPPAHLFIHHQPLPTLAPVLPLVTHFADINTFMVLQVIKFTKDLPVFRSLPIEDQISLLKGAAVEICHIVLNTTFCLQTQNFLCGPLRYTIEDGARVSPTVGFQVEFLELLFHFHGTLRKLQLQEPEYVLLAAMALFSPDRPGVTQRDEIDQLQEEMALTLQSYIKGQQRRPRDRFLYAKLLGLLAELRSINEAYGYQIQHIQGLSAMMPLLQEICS
Chain of Bile acid receptor (Homo sapiens) (Q96RI1 whole entry, looked up, the tested form may be a part): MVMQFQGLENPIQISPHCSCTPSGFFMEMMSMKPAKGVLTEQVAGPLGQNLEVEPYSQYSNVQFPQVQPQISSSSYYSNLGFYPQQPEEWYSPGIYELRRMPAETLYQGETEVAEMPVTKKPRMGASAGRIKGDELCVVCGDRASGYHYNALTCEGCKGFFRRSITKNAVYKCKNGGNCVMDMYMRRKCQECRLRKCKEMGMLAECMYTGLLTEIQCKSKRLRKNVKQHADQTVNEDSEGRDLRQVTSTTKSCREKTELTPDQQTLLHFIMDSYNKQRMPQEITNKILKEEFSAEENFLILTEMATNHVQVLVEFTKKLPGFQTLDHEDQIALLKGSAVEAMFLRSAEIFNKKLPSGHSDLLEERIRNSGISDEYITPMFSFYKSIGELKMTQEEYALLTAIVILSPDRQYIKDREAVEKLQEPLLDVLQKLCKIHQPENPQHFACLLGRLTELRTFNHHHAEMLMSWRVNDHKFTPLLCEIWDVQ
Chain of Glucocorticoid receptor (Homo sapiens) (P04150 whole entry, looked up, the tested form may be a part): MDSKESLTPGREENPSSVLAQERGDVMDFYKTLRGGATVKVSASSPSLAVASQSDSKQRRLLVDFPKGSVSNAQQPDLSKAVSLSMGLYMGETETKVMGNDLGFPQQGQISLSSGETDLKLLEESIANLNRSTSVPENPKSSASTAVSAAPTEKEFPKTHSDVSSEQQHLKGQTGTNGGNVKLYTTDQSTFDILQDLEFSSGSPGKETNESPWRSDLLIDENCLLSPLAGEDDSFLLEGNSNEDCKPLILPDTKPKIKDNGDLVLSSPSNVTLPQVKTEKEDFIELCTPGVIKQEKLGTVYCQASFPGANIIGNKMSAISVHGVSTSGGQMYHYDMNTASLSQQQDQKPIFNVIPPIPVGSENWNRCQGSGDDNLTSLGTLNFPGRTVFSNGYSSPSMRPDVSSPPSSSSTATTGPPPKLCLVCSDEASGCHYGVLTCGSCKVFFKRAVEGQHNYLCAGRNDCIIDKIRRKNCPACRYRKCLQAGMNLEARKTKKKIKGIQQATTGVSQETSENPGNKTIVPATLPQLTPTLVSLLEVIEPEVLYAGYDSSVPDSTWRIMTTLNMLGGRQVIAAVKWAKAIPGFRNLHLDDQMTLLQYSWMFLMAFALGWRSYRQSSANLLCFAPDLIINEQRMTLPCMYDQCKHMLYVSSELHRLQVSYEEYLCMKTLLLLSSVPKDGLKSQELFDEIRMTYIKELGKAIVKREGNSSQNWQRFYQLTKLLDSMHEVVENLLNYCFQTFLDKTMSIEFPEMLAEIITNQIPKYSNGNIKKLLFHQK

For the compound `O=[N+]([O-])C=Cc1ccccc1`, the half-maximal activity concentration (AC50) was 46.8 µM (active) in [1], 8.83 µM (active) in experiment [7] and 27.2 µM (active) in experiment [11]. The outcome in [2], in experiment [3], in experiment [4], in [5], in experiment [6] and in experiment [8] was inactive. The outcome in [9], in experiment [10] and in experiment [12] was inactive.
`O=[N+]([O-])c1cc([N+](=O)[O-])c2ccccc2c1`: the compound was classed as inactive in experiment [13], in experiment [2], in [14], in [15], in [4] and in [16]. For the same compound, the compound was classed as inactive in experiment [6], in experiment [9], in experiment [10], in experiment [11], in [12] and in experiment [17].
As to `CCCCCCCCCCCCCCCC[N+](C)(C)C`, the outcome in experiment [2], in experiment [3], in experiment [18], in experiment [15], in [16] and in experiment [19] was inactive. Moreover, the compound was called inactive in experiment [8] and in experiment [10]. In addition, the half-maximal activity concentration (AC50) was 49.2 µM (active) in experiment [6] and 27.4 µM (active) in experiment [7].
As for `ClC1=C(Cl)[C@]2(Cl)[C@@H]3[C@@H](Cl)[C@H](Cl)C[C@@H]3[C@@]1(Cl)C2(Cl)Cl`, the outcome in [13], in [1], in [2], in experiment [3], in [14] and in [6] was inactive. The outcome in experiment [8] and in experiment [9] was inactive.
With `CCCCCCC1CCOC1=O` (stereo not drawn), the compound was classed as inactive in [13], in experiment [2], in [18], in [14], in experiment [5] and in experiment [6]. For the same compound, the compound was called inactive in experiment [7] and in experiment [8].
In the case of `[Cl][Sb]([Cl])[Cl]`, the compound was called inactive in [13], in experiment [2], in experiment [3], in experiment [15], in experiment [4] and in experiment [19]. For the same compound, the compound was called inactive in experiment [7], in experiment [8], in experiment [9], in experiment [11], in [17] and in experiment [20].
Consider `C[N+](C)=CCl`, for which the compound was classed as inactive in experiment [13], in [18], in [14], in [8] and in experiment [9].
Consider `Nc1ccccc1`, for which the call in experiment [18], in experiment [15], in [4], in experiment [5], in experiment [6] and in experiment [9] was inactive. Besides, the result in experiment [10] and in experiment [20] was inactive.
Take `SCc1ccco1`: the call in experiment [1], in [2], in experiment [3], in experiment [5], in experiment [16] and in experiment [19] was inactive. Further, the result in experiment [10] was inactive. Moreover, in [6], the AC50 is 33 µM (active).
